Measured values taken from PubChem BioAssay (NCI).
The panel holds about 79,000 compounds, 15% with a hit somewhere; the sample as a whole holds those more often. A number with no mark means an inactive call. Active and inactive are the calls of the source. Rule as the data show it: active = growth inhibition above about 70%; inactive = the rest.

Assays:
[1] = NCI Yeast Anticancer Drug Screen. Data for the rad52 strain (AID 147);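 also: 0% = growth of vehicle-treated control cultures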; settings: S. cerevisiae rad52 mutant growth inhibition, active compounds read high
How it was run: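 Read-out: growth inhibition versus vehicle-treated controls. Cells were a DNA repair-deficient yeast strain treated with compounds.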

[2] = NCI Yeast Anticancer Drug Screen. Data for the wt1 strain (AID 149);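 also: 0% = growth of vehicle-treated wt1 cultures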; settings: S. cerevisiae wt1 strain (SPY 50644) growth inhibition, active compounds read high
How it was run: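 Readout: yeast growth inhibition, normalised to vehicle controls, in the wt1 strain exposed to test compounds.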

[3] = NCI Yeast Anticancer Drug Screen. Data for the rad50EPP+ strain (AID 151);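 also: 0% = growth of vehicle-treated control cultures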; settings: S. cerevisiae rad50 mutant strain, active compounds read high
How it was run: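 Growth inhibition read against vehicle controls in rad50EPP+ yeast, a strain altered in DNA damage repair, after compound exposure.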

[4] = NCI Yeast Anticancer Drug Screen. Data for the mgt1 strain (AID 153); settings: S. cerevisiae mgt1 mutant growth inhibition, active compounds read high
How it was run: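 mgt1 yeast grown with test compound; read-out is growth inhibition versus vehicle-treated cultures.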

[5] = NCI Yeast Anticancer Drug Screen. Data for the rad50 strain (AID 155);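 also: 0% = growth of vehicle-only cultures of the same strain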; settings: S. cerevisiae rad50 strain growth inhibition, active compounds read high
How it was run: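 Compounds were tested on a yeast strain with an engineered DNA damage repair alteration; the reported value is growth inhibition normalised to vehicle treatment.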

[6] = NCI Yeast Anticancer Drug Screen. Data for the mec2-1 strain (AID 157); settings: S. cerevisiae mec2-1 strain, active compounds read high
How it was run: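 Yeast mec2-1 mutant treated with compound. Readout: growth inhibition vs vehicle controls.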

SMILES: CC(=O)Nc1ccc2c(c1)-c1ccccc1C2=O
- growth inhibition ([1]; at 1.2 µM): -1%
- growth inhibition ([1]; at 3.7 µM): 1%
- growth inhibition ([1]; at 11.0 µM): 10%
- growth inhibition ([1]; at 33.0 µM): 70% (active)
- growth inhibition ([1]; at 100.0 µM): 95% (active)
- growth inhibition ([2]; at 1.2 µM): -2%
- growth inhibition ([2]; at 3.7 µM): -1%
- growth inhibition ([2]; at 11.0 µM): -48%
- growth inhibition ([2]; at 33.0 µM): 6%
- growth inhibition ([2]; at 100.0 µM): 45%
- growth inhibition ([3]; at 1.2 µM): -2%
- growth inhibition ([3]; at 3.7 µM): -4%
- growth inhibition ([3]; at 11.0 µM): 2%
- growth inhibition ([3]; at 33.0 µM): 25%
- growth inhibition ([3]; at 100.0 µM): 78% (active)
- growth inhibition ([4]; at 1.2 µM): -5%
- growth inhibition ([4]; at 3.7 µM): -4%
- growth inhibition ([4]; at 11.0 µM): -5%
- growth inhibition ([4]; at 33.0 µM): 1%
- growth inhibition ([4]; at 100.0 µM): 76% (active)
- growth inhibition ([5]; at 1.2 µM): -2%
- growth inhibition ([5]; at 3.7 µM): 19%
- growth inhibition ([5]; at 5.0 µM (retest, dose inferred, filed as 0.5)): 2%
- growth inhibition ([5]; at 11.0 µM): 20%
- growth inhibition ([5]; at 33.0 µM): 68%
- growth inhibition ([5]; at 50.0 µM (retest, dose inferred, filed as 5.0)): 54%
- growth inhibition ([5]; at 50.0 µM): 67.8%
- growth inhibition ([5]; at 100.0 µM): 95% (active)
- growth inhibition ([6]; at 1.2 µM): -1%
- growth inhibition ([6]; at 3.7 µM): 2%
